Potency data for 25 compounds are collected here from PubChem BioAssay (NCATS).

Assay [1] has as its target Nucleoprotein (Lymphocytic choriomeningitis virus (strain Armstrong)) (UniProt P09992). Nature of the assay: qHTS for Inhibitors of the Functional Ribonucleoprotein Complex (vRNP) of Lymphocytic Choriomeningitis Arenaviruses (LCMV): LCMV Primary Screen - GLuc reporter signal (AID 1347086). Note: series mostly up to about 57 µM; nearly all actives have a fitted effect of over 70% in size. For orientation: Quantitative high-throughput screening tests each substance at several concentrations.

A short description of assay [2]: qHTS of pediatric cancer cell lines to identify multiple opportunities for drug repurposing: Primary screen for TC32 cells (AID 1347089; active = well fitted curve in the direction sought with a large enough effect; an effect the other way counts as inactive or inconclusive; note: nearly all actives have a fitted effect of over 60% in size). The procedure, abridged: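 qHTS, TC32, 48 h drug treatment, CellTiter-Glo luminescence as a proxy for metabolically active cells; primary top concentration 46 µM (MIPE 11-pt, NPC 8-pt); confirmatory 11-pt.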
Assay [3] is described as follows: qHTS of pediatric cancer cell lines to identify multiple opportunities for drug repurposing: Primary screen for DAOY cells (AID 1347090; active = well fitted curve in the direction sought with a large enough effect; an effect the other way counts as inactive or inconclusive; note: nearly all actives have a fitted effect of over 55% in size; note: potency is the fitted concentration of half-maximal effect). A digest of the protocol: (§1)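 Eight- or eleven-point concentration series, 48 h treatment at 37 degrees C in growth media; readout CellTiter-Glo luminescence. Potency and efficacy were taken from the concentration-response curves.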

Assay [4] is described as follows: qHTS of pediatric cancer cell lines to identify multiple opportunities for drug repurposing: Primary screen for SJ-GBM2 cells (AID 1347091; active = well fitted curve in the direction sought with a large enough effect; an effect the other way counts as inactive or inconclusive). A digest of the protocol: as §1
Assay [5] is described as follows: qHTS of pediatric cancer cell lines to identify multiple opportunities for drug repurposing: Primary screen for A673 cells (AID 1347092; active = well fitted curve in the direction sought with a large enough effect; an effect the other way counts as inactive or inconclusive; note: nearly all actives have a fitted effect of over 45% in size). The procedure, abridged:
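Luminescence from CellTiter-Glo, taken after 15 min at room temperature, served as the proxy for metabolically active cells following 48 h treatment. Both potency and efficacy were taken from curves fitted to the titration data.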

A short description of assay [6]: qHTS of pediatric cancer cell lines to identify multiple opportunities for drug repurposing: Primary screen for SK-N-MC cells (AID 1347093; active = well fitted curve in the direction sought with a large enough effect; an effect the other way counts as inactive or inconclusive; note: series mostly up to about 46 µM). A digest of the protocol: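 Metabolically active cells were quantified by ATP-dependent luminescence (CellTiter-Glo, 15 min at room temperature) following 48 h treatment. Cells had been plated at 500-1,000 per well and settled for 5 h beforehand.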

The nature of assay [7]: qHTS of pediatric cancer cell lines to identify multiple opportunities for drug repurposing: Primary screen for BT-37 cells (AID 1347094; active = well fitted curve in the direction sought with a large enough effect; an effect the other way counts as inactive or inconclusive; note: series mostly up to about 57 µM). The procedure, abridged: (§2)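 Cells plated at 500-1,000/well in growth medium, compounds added after 5 h. MIPE tested at 11 points (from 0.78 nM), NPC at 8 points (from 0.59 nM). CellTiter-Glo luminescence after 48 h; concentration-response curves from primary screen.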

Assay [8] is described as follows: qHTS of pediatric cancer cell lines to identify multiple opportunities for drug repurposing: Primary screen for NB-EBc1 cells (AID 1347095; active = well fitted curve in the direction sought with a large enough effect; an effect the other way counts as inactive or inconclusive). The procedure, abridged: as §2
Assay [9] is described as follows: qHTS of pediatric cancer cell lines to identify multiple opportunities for drug repurposing: Primary screen for U-2 OS cells (AID 1347096; active = well fitted curve in the direction sought with a large enough effect; an effect the other way counts as inactive or inconclusive; note: nearly all actives have a fitted effect of over 50% in size). A digest of the protocol:
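Cells (500-1,000/well) in growth media were settled 5 h at 37 degrees C, then given compounds for 48 h. Viability was read as CellTiter-Glo luminescence. Primary runs used MIPE at 11 points (0.78 nM-46 µM) and NPC at 8 points (0.59 nM-46 µM); follow-ups used 11 points.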

Assay [10] in a line: qHTS of pediatric cancer cell lines to identify multiple opportunities for drug repurposing: Primary screen for Saos-2 cells (AID 1347097; active = well fitted curve in the direction sought with a large enough effect; an effect the other way counts as inactive or inconclusive; note: nearly all actives have a fitted effect of over 40% in size). The procedure, abridged:
as §2

Results filed as inconclusive are left out. Calls of active or inactive are those of the source. Unless noted, calls come from the whole dose curve. Residues, ends and D or L forms follow the SMILES beside them.

Sequence of Nucleoprotein (Lymphocytic choriomeningitis virus (strain Armstrong)) (P09992 whole entry, looked up): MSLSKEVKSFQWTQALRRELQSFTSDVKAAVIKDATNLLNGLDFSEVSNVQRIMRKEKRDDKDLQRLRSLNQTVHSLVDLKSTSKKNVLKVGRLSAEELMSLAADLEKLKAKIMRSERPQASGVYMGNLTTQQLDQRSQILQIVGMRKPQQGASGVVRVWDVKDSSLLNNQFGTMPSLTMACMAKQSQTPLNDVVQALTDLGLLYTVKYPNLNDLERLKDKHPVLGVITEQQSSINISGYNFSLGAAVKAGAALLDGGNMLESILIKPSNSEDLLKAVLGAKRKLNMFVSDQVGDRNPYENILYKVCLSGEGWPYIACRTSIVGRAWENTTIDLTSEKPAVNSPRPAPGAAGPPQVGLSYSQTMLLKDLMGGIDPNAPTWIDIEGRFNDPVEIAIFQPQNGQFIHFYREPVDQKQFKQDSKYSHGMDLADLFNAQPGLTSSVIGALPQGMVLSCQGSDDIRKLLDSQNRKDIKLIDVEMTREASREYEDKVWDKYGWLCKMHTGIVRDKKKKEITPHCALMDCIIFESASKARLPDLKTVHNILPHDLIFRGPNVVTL

Regarding `COc1ccc2nc(SCc3ncc(C)c(OC)c3C)[nH]c2c1`, the Potency entry in [1] is “inactive”.

Take `COC(=O)[C@H](Cc1ccccc1)NC(=O)[C@@H](N)CC(=O)O` (H-Asp-Phe-OMe): in assay [1], the Potency entry was “inactive”.

Take `CCOC(=O)c1ccccc1O`: in assay [1], the Potency result is “inactive”.

`CC(O)CCCCn1c(=O)c2c(ncn2C)n(C)c1=O` (centres undefined): the Potency result in assay [1] is “inactive”.

In the case of `Cc1ccc(C(=O)c2ccc(CC(=O)O)n2C)cc1`, in assay [1], the Potency result is “inactive”.

Take `CC(CC(C#N)(c1ccccc1)C(C)C)N(C)C` (centres undefined): in assay [1], the Potency result was “inactive”.

Regarding `N[C@@H](COP(=O)(O)O)C(=O)O`, in assay [1], the Potency result is “inactive”.

Regarding `C#CCN[C@@H]1CCc2ccccc21`, the Potency result in [1] was “inactive”.

In the case of `CCS(=O)(=O)c1ccc(OC)c(C(=O)OC)c1`, in assay [1], the Potency entry was “inactive”.

Regarding `Cc1ccc(Nc2nccc(N(C)c3ccc4c(C)n(C)nc4c3)n2)cc1S(N)(=O)=O`, in [1], the Potency result was “inactive”.

Regarding `COc1ccccc1OCC1CNC(=O)O1` (centres undefined), in [1], the Potency entry is “inactive”.

Take `COc1ccc(NS(=O)(=O)c2ccc(N)cc2)nn1`: the Potency entry in [1] was “inactive”.

Turning to `C1COC(NC(C2CC2)C2CC2)=N1`, in assay [1], the Potency result was “inactive”.

`NC(=O)NC1NC(=O)NC1=O` (centres undefined): the Potency entry in assay [1] was “inactive”.

Take `COc1ccc2[nH]cc(CCNC(C)=O)c2c1`: the Potency result in [1] is “inactive”.

With `CC(C)(C)C(=O)Oc1ccc(S(=O)(=O)Nc2ccccc2C(=O)NCC(=O)O)cc1`, in assay [1], the Potency entry was “inactive”.

As to `NC(=O)c1ccc([N+](=O)[O-])cc1Cl`, the Potency entry in assay [1] is “inactive”.

As to `CCCOc1ccc2c(c1)CC[C@@H]1[C@@H]2CC[C@]2(C)C(OC)CC[C@@H]12` (some centres undefined), the Potency result in assay [1] is “inactive”.

With `Nc1ccc(C(=O)Nc2ccccc2N)cc1`, the Potency result in assay [1] was “inactive”.

As to `N#CSCC(=O)O`, the Potency entry in assay [1] was “inactive”.

Regarding `O=C(Nc1ccc(Br)cc1)c1cc(Br)cc(Br)c1O`, in [2], the Potency entry is “inactive”. In [3], the Potency was 21.1 µM (active).

Consider `C=C(C)[C@H]1CN[C@H](C(=O)O)[C@H]1CC(=O)O`, for which the Potency entry in assay [1], in [2], in [3], in assay [4], in assay [5] and in [6] was “inactive” in each case. Also, the Potency entry in [7], in assay [8] and in [9] was “inactive” in each case.

For the compound `NCCc1ccc(O)cc1`, the Potency entry in assay [1], in [2], in [3], in [4], in assay [5] and in [6] was “inactive” each time. Besides, the Potency result in assay [7], in assay [8] and in [9] was “inactive” throughout.

Consider `C=CCC1([C@H](C)CCC)C(=O)NC(=O)NC1=O`, for which the Potency entry in [1], in assay [2], in assay [3], in assay [4], in assay [5] and in assay [6] was “inactive” each time. The Potency result in assay [7], in assay [8] and in assay [9] was “inactive” in each case.

On to `CC(=O)C1CCOC1=O` (centres undefined), for which the Potency entry in [1], in assay [2], in [3], in assay [4], in [5] and in [6] was “inactive” throughout. Also, the Potency result in assay [7], in assay [8], in assay [9] and in assay [10] was “inactive” in each case.
